For assay [1], the target named is High affinity nerve growth factor receptor (Homo sapiens) (UniProt P04629). To be noted: at 1 µM.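 Also: each value is the mean percent inhibition of TRKA.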
Assay [2] concerns the target BDNF/NT-3 growth factors receptor (Homo sapiens) (UniProt Q16620). The following applies: at 0.1 µM.
Assay [3] shares this target. The following applies: at 1 µM.
In assay [4] the target is NT-3 growth factor receptor (Homo sapiens) (UniProt Q16288). The following applies: at 0.1 µM.
Chain of NT-3 growth factor receptor (Homo sapiens) (Q16288 32-839 limits assumed): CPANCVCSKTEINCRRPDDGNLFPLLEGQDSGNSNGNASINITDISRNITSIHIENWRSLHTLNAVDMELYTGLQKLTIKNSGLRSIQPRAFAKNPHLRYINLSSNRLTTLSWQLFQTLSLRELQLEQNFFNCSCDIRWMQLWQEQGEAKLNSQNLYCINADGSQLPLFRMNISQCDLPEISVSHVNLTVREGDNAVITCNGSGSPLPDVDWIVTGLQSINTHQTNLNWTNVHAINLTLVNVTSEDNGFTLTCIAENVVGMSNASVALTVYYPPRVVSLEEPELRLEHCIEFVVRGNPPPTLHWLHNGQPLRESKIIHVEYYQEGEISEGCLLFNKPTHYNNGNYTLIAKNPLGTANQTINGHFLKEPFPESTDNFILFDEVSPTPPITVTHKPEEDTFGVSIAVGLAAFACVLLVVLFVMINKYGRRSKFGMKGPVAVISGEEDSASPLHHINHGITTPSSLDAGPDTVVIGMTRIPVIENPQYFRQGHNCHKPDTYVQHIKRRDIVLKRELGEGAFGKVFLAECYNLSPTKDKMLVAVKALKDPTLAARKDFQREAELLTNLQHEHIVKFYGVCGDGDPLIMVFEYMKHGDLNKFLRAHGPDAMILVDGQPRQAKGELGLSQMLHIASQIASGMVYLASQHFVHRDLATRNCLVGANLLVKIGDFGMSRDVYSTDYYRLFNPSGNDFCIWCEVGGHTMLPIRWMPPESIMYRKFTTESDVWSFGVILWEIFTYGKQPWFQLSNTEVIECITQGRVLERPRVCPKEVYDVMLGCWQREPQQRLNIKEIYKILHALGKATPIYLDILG
The target is the same in assay [5]. The following applies: at 1 µM.
The target of assay [6] is T1, Tyrosine-protein kinase TXK (Homo sapiens) (UniProt P42681).
T1 sequence (whole entry): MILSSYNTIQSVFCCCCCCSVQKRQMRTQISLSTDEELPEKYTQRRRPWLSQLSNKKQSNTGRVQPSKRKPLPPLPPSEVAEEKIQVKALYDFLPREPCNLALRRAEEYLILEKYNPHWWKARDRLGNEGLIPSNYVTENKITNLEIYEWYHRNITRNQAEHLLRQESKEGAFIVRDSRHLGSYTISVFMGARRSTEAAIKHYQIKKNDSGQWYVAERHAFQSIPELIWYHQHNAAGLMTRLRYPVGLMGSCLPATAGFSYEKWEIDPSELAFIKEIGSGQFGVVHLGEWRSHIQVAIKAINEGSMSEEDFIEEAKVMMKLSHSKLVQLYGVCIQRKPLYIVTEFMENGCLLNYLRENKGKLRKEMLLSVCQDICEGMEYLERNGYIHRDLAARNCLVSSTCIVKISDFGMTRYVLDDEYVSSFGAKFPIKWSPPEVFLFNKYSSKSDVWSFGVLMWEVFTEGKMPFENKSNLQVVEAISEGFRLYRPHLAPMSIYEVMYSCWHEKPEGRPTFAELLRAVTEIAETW
The following applies: at 0.1 µM.

Assay [7] deals with T1, Tyrosine-protein kinase TXK (Homo sapiens). The following applies: at 1 µM.
For assay [8], the target named is Non-receptor tyrosine-protein kinase TYK2 (Homo sapiens) (UniProt P29597). To be noted: at 0.1 µM.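 Also: each value is a mean of the inhibition readings.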
Assay [9] deals with T2, Dual specificity protein kinase TTK (Homo sapiens) (UniProt P33981).
T2 sequence (whole entry): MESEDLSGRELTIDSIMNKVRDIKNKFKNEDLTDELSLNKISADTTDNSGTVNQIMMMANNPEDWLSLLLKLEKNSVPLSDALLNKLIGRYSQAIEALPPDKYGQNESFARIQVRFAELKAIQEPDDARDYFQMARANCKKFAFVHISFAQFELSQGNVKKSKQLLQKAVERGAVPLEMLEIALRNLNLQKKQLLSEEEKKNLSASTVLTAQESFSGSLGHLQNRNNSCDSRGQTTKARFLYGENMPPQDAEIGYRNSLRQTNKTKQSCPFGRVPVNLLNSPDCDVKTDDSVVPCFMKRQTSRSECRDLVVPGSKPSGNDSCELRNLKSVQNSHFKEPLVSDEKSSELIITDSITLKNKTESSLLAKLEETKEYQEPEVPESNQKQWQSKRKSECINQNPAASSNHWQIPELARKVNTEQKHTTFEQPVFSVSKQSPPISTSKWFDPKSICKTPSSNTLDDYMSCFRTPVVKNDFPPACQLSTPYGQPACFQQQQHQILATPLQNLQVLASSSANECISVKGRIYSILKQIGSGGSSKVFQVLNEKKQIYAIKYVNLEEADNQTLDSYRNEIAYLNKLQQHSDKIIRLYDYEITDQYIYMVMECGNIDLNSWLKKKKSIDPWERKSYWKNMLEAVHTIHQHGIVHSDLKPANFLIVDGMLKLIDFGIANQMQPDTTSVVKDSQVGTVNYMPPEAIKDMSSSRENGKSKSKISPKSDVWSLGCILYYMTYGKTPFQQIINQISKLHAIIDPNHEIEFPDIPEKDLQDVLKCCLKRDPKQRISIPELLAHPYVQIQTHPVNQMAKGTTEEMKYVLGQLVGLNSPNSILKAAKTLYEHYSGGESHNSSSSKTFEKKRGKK
To be noted: at 1 µM.

The target in assay [10] is T3, Aurora kinase A (Homo sapiens) (UniProt O14965).
T3 sequence (whole entry): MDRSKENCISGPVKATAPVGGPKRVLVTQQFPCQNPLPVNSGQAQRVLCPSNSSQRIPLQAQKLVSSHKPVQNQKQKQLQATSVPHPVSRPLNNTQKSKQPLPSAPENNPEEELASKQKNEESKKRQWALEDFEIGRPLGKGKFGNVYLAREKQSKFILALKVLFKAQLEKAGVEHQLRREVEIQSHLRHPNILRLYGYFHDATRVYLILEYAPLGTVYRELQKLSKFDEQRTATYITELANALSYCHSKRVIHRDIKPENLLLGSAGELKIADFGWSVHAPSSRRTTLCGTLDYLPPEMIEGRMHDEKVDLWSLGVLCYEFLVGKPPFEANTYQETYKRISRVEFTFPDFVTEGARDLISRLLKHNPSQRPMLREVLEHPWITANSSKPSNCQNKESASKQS
The following applies: at 0.1 µM.

In assay [11] the target is T3, Aurora kinase A (Homo sapiens). The following applies: at 1 µM.
The target of assay [12] is Aurora kinase B (Homo sapiens) (UniProt Q96GD4). The following applies: at 0.1 µM.
Chain of Aurora kinase B (Homo sapiens) (Q96GD4 whole entry): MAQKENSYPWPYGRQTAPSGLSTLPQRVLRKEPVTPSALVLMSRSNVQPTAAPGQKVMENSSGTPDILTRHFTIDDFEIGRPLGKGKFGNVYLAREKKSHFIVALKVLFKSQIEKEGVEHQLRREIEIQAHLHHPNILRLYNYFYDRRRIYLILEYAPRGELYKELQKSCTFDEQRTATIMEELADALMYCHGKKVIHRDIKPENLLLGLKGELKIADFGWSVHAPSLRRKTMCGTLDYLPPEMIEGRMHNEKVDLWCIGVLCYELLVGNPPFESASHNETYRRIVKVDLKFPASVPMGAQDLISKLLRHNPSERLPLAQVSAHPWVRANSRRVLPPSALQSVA
For assay [13] the target is unchanged. The following applies: at 1 µM.
The target of assay [14] is T4, Aurora kinase C (Homo sapiens) (UniProt Q9UQB9).
T4 sequence (whole entry): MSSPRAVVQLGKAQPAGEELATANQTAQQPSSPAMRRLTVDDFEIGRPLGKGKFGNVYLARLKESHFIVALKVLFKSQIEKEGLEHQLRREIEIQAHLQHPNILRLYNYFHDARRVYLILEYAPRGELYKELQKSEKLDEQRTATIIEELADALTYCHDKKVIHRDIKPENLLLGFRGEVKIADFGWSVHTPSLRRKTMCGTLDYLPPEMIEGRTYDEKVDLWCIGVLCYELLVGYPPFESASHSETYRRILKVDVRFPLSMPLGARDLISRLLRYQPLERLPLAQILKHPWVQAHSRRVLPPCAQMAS
To be noted: at 0.1 µM.

Assay [15] concerns the target T4, Aurora kinase C (Homo sapiens). To be noted: at 1 µM.
The target in assay [16] is Serine/threonine-protein kinase 10 (Homo sapiens) (UniProt O94804). The following applies: at 0.1 µM.
Chain of Serine/threonine-protein kinase 10 (Homo sapiens) (O94804 whole entry, looked up): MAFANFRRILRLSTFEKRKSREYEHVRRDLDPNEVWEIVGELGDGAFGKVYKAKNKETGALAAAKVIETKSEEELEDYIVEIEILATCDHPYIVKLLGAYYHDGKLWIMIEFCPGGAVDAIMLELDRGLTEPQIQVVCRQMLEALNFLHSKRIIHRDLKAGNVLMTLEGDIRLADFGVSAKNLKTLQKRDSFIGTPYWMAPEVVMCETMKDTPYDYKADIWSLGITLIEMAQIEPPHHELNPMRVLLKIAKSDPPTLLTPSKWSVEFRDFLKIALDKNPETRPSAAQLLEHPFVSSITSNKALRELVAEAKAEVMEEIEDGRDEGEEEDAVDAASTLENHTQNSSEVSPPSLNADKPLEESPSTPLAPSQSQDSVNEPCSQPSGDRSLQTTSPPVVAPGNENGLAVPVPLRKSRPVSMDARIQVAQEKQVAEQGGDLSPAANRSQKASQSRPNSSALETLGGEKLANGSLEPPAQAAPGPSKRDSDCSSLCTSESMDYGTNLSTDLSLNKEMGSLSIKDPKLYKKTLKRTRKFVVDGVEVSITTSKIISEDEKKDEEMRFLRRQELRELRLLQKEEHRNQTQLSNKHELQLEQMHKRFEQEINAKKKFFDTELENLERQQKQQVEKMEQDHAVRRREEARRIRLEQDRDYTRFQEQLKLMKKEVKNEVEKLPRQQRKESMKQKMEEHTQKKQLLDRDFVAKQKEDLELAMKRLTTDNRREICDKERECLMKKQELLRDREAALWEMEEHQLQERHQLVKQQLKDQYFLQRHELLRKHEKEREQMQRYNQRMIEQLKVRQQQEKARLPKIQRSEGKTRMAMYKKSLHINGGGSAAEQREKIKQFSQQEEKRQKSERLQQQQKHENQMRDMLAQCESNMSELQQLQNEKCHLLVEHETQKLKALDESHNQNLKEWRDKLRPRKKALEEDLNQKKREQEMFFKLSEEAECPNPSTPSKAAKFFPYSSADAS
Assay [17] has the same target. The following applies: at 1 µM.
Assay [18] concerns the target T5, Mitogen-activated protein kinase kinase kinase kinase 2 (Homo sapiens) (UniProt Q12851).
T5 sequence (whole entry): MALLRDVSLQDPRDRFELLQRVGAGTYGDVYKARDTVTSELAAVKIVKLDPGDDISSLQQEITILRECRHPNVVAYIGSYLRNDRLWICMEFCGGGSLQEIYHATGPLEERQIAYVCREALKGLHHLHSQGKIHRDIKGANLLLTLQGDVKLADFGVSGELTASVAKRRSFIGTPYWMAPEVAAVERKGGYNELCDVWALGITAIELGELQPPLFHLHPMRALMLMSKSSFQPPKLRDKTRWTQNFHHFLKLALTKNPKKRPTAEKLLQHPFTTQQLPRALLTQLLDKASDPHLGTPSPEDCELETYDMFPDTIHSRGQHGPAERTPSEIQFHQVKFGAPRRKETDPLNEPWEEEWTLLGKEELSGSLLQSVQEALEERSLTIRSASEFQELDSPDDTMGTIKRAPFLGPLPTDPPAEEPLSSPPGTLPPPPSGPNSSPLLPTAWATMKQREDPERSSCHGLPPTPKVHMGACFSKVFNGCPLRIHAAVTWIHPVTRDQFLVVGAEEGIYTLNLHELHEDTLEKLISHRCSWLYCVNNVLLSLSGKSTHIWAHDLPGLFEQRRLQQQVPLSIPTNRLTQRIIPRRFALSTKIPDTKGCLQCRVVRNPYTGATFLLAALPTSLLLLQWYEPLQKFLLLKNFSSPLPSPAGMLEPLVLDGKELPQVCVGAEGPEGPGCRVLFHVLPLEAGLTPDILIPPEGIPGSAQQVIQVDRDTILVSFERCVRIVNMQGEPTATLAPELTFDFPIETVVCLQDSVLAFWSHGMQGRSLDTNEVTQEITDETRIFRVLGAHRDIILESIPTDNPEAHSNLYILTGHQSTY
The following applies: at 0.1 µM.

Assay [19] deals with T5, Mitogen-activated protein kinase kinase kinase kinase 2 (Homo sapiens). The following applies: at 1 µM.
The target of assay [20] is Mitogen-activated protein kinase kinase kinase kinase 4 (Homo sapiens) (UniProt O95819). To be noted: at 0.1 µM.
Chain of Mitogen-activated protein kinase kinase kinase kinase 4 (Homo sapiens) (O95819 2-1239 limits assumed): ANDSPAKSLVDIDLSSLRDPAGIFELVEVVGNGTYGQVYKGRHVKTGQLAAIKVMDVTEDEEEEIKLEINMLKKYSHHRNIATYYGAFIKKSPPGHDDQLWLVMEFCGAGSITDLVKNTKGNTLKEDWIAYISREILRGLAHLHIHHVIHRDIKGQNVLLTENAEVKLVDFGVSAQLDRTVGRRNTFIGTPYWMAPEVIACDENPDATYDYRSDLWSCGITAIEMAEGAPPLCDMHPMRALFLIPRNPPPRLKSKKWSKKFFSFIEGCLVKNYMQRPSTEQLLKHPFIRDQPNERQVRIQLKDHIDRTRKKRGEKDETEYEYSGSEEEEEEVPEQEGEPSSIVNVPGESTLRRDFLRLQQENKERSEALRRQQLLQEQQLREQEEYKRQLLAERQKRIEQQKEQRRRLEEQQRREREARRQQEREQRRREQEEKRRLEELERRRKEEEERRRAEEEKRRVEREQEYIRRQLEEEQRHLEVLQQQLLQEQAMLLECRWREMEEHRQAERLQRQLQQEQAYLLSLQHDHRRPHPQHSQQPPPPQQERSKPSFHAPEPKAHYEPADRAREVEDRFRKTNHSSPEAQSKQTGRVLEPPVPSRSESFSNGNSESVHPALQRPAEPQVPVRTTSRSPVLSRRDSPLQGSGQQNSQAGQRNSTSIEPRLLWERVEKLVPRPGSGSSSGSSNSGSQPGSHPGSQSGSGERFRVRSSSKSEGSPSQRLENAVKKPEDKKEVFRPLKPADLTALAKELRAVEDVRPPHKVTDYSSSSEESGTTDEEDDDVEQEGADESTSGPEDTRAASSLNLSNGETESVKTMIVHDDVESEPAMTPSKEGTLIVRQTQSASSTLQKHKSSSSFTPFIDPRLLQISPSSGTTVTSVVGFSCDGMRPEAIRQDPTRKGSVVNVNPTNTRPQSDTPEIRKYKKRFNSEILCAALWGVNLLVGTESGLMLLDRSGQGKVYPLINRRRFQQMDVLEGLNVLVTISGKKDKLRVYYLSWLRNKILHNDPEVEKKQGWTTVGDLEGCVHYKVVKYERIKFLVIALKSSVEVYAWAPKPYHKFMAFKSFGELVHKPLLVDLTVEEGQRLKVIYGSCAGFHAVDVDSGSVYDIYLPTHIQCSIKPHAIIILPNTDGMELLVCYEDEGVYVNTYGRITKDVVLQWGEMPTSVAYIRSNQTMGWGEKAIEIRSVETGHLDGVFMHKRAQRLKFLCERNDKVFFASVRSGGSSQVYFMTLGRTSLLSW

Where “and” joins values, the source holds several entries; their conditions need not be identical. Equal entries are not always repeated.

Chain of BDNF/NT-3 growth factors receptor (Homo sapiens) (Q16620 32-822 limits assumed): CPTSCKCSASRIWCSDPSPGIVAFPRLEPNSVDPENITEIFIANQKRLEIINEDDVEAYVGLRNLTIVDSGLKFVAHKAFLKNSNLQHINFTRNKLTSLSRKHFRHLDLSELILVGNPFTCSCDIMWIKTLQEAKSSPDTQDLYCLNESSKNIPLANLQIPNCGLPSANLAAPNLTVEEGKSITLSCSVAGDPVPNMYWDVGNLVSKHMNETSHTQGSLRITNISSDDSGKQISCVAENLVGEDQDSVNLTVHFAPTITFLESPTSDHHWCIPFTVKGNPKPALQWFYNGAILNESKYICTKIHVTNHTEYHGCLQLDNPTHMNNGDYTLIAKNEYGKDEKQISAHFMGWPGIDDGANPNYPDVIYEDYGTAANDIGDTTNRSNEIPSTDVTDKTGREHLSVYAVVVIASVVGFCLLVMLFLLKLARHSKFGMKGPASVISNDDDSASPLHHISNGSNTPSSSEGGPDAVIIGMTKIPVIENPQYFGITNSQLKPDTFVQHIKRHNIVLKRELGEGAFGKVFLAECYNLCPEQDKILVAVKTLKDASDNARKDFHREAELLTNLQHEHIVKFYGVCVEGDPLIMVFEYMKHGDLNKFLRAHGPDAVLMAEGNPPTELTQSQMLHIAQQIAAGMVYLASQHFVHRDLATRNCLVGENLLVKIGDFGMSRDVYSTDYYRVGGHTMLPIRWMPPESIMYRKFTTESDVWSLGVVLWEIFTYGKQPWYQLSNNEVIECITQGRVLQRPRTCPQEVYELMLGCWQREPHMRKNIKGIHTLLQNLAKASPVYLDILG
Chain of High affinity nerve growth factor receptor (Homo sapiens) (P04629 33-796 limits assumed): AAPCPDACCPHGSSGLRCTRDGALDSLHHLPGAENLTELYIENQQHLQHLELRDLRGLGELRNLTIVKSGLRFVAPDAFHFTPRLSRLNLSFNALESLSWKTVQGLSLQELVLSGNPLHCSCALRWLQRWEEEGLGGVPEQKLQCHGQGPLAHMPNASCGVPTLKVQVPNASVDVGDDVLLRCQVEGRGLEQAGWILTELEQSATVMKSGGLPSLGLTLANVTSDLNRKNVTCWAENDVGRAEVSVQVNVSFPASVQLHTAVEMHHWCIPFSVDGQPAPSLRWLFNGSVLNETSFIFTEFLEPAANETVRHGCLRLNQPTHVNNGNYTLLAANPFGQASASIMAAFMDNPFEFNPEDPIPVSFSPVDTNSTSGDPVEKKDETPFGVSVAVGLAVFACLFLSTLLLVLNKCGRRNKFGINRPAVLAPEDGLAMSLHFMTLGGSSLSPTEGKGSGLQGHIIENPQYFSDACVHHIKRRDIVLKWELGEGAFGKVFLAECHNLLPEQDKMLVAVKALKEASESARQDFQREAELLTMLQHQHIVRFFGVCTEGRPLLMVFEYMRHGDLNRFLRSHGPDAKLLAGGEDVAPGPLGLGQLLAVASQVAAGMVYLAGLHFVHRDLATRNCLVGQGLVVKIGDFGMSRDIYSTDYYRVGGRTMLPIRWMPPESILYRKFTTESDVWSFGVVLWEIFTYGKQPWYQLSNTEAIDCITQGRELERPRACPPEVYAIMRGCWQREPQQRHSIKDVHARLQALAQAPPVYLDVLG

By inhibition is commonly meant the relative decrease from the control value, in per cent. Take `c1ccc(-c2n[nH]cc2-c2ccnc(-c3ccc(OCCn4ccnc4)cc3)c2)nc1`: the inhibition in assay [1] stood at 3.78%; in assay [2], 0.64%; in [3], 4.04%; in [4], 0.02%; in assay [5] it was 4.91%; in assay [6], 0.7%. Moreover, the inhibition in assay [7] is 4.37%; in [8], 1.04%; in assay [9], 10.7%; in [10] it was 1.14%; in assay [11], 11.1%; in [12], 1.69%. Further, the inhibition was determined as 15.1% in assay [13]; 1.04% in [14]; 7.73% in [15]; 2.54% in [16]; 4.01% in [17]; 3.67% in [18]. Besides, the inhibition came out at 7.08% in assay [19] and 42.6% in assay [20].
For the compound `OCCCNc1nccc(-c2c(-c3ccc(F)cc3)nn3cc(C(F)(F)F)ccc23)n1`, the inhibition in [1] amounted to 1.07%; in assay [2], 1.2%; in assay [3] it was 1.1%; in [4], 2.9%; in [5], 2.72%; in assay [6] it was 4.77%. The inhibition in assay [7] is 6.39%; in [8], -6.14%; in assay [9], 4.7%; in assay [10], 0.87%; in assay [11], 7.6%; in assay [12], 3.85%. Further, the inhibition in assay [13] turned out to be 9.08%; in assay [14] it was 0.36%; in [15] it was 2.19%; in assay [16], 6.36%; in assay [17] it was 8.12%; in assay [18], 0.6%. For the same compound, the inhibition in assay [19] turned out to be 3.51%; in [20], 5.34%.
For the compound `COC(=O)Nc1nc2cc(Oc3ccc(NC(=O)Nc4ccccc4)cc3)ccc2[nH]1`, the inhibition came to 0.28% in [1]; 1.72% in assay [2]; 3.06% in assay [3]; 4.04% in [4]; 7.05% in assay [5]; 1.84% in assay [6]. Also, the inhibition was 1.98% in [7]; -2.96% in assay [8]; 4.66% in assay [9]; 2.47% in [10]; 3.53% in [11]; 11.9% in assay [12]. Besides, the inhibition stood at 24.9% in assay [13]; 28.9% in assay [14]; 42.6% in assay [15]; 9.63% in assay [16]; 14.7% in [17]; 1.5% in [18]. In addition, the inhibition in assay [19] turned out to be 0.87%; in assay [20] it was 3.39%.
`CN1CCC(C(=O)Nc2n[nH]c3nc(-c4ccc(O)cc4)c(Br)cc23)CC1`: the inhibition in assay [1] was 1.2% and 2.04%; in assay [2] it was 2.51% and 1.42%; in assay [3], 3.32% and 2.74%; in [4], 3.04% and 2.59%; in assay [5], 4.91% and 0.79%; in [6], -0.5% and 4.86%. Moreover, the inhibition in [7] was -0.68% and 3.3%; in assay [8], -2.31% and 0.31%; in assay [9] it was 19% and 6.37%; in assay [10] it was -1.93% and 2.95%; in assay [11] it was 3.82% and 3.89%; in assay [12] it was -1.01% and 4.45%. The inhibition was 4.6% and 6.84% in assay [13]; -1.83% and 3.73% in [14]; -7.86% and 5.17% in assay [15]; 4.1% and 3% in assay [16]; 13.5% and 9.07% in [17]; 4.77% and 3.87% in assay [18]. Besides, the inhibition is 24.7% and 19.9% in assay [19]; 7.33% and 2.89% in [20].
Regarding `Cc1ccc(-c2cc3c(NC(=O)C4CC4)ncnc3o2)cc1`, the inhibition in assay [1] is 1.15%; in assay [2], 1.73%; in [3], 4.58%; in [4], 2.91%; in assay [5], 4.4%; in assay [6] it was 3.92%. In addition, the inhibition in [7] is 8.76%; in assay [8], -1.91%; in assay [9], 10.2%; in [10], 3.75%; in [11] it was 15.8%; in [12], 5.78%. The inhibition turned out to be 17.5% in assay [13]; 2.4% in [14]; 19.2% in assay [15]; 2.34% in assay [16]; 15.1% in assay [17]; 0.9% in assay [18]. Also, the inhibition in assay [19] was 2.12%; in assay [20], 6.07%.
`O=C(O[C@H]1CN[C@H](C#Cc2cc3ncnc(Nc4ccc(OCc5cccc(F)c5)c(Cl)c4)c3s2)C1)N1CCOCC1`: the inhibition worked out at 0.52% in assay [1]; 3.03% in [2]; 5.79% in assay [3]; 2.99% in assay [4]; 7.73% in assay [5]; 1.89% in [6]. Besides, the inhibition in [7] is 1.16%; in assay [8], -6.96%; in assay [9] it was 13%; in [10], 1.79%; in [11], 7.57%; in assay [12], 3.72%. In addition, the inhibition was 9.81% in [13]; 1.9% in assay [14]; 5.83% in [15]; 9.8% in assay [16]; 19% in [17]; 1.53% in [18]. For the same compound, the inhibition was 0.84% in assay [19] and 5.04% in assay [20].
